# Compound activity (PubChem)
# Rows were chosen to be rich in hits. Some 1.8% of all compounds tested hit in one or more screens of this group.
# LYPLA2 inh – counter-screen for PME1 inhibitors: inhibitors of human LYPLA2. O95372. recombinant LYPLA2, FP-Rh probe fluorescence polarization. inhibition, % at 5.9 µM. 320,000 compounds, 0.38% hits;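 active = inhibition above the screen-wide mean plus 3 SD, limit set per campaign, cut at about 26% in these data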;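 note: 0% = LYPLA2 with DMSO and 100% = wells lacking LYPLA2 enzyme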
# Fam108B counter – counter-screen for RBBP9 inhibitors: inhibitors of mouse Fam108B. recombinant Fam108B, FP-Rh probe fluorescence polarization. 300,000 compounds, 0.33% hits. inhibition, % at 9.51 µM;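 active = inhibition above the screen mean inhibition plus 3 SD, computed separately per campaign, cut at about 18% in these data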;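 note: inhibitors lower polarization as less probe binds the enzyme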
# PME-1 primary – blocks human protein phosphatase methylesterase 1. recombinant PME-1, FP-Rh probe fluorescence polarization. inhibition, % at 5.9 µM. 320,000 compounds, 0.53% hits. AID 2130;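 active = inhibition above the campaign mean of all compounds plus 3 SD, cut at about 26% in these data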;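 note: competitive labeling of PME-1 active site by serine hydrolase directed probe; 0% = PME-1 with DMSO and 100% = wells lacking PME-1 enzyme; inhibitors block probe labeling so polarization falls and inhibition rises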
# LYPLA1 counter – blocks human lysophospholipase 1, a PME1 counter-screen. inhibition, % at 5.9 µM. 320,000 compounds, 0.16% hits. recombinant LYPLA1, FP-Rh probe fluorescence polarization. O75608. AID 2174;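 active = inhibition above the mean of all tested compounds plus 3 SD, set per campaign, cut at about 14% in these data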;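 note: inhibitors block serine hydrolase probe labeling of LYPLA1 so polarization falls; 0% = enzyme with DMSO and 100% = wells lacking LYPLA1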
# PAD4 FP inh – PAD4 (human) enzyme inhibition | Q9UM07 | recombinant PAD4, RCA probe fluorescence polarization | inhibition, % at 6.36 µM | 330,000 compounds, 0.41% hits | AID 485272;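 active = percent inhibition above a cutoff equal to the mean of all tested compounds plus 3 SD, cut at about 15% in these data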;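 note: 0% = PAD4 with RCA probe and DMSO and 100% = probe without PAD4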
# Target sequence (Q9UM07 whole entry, looked up): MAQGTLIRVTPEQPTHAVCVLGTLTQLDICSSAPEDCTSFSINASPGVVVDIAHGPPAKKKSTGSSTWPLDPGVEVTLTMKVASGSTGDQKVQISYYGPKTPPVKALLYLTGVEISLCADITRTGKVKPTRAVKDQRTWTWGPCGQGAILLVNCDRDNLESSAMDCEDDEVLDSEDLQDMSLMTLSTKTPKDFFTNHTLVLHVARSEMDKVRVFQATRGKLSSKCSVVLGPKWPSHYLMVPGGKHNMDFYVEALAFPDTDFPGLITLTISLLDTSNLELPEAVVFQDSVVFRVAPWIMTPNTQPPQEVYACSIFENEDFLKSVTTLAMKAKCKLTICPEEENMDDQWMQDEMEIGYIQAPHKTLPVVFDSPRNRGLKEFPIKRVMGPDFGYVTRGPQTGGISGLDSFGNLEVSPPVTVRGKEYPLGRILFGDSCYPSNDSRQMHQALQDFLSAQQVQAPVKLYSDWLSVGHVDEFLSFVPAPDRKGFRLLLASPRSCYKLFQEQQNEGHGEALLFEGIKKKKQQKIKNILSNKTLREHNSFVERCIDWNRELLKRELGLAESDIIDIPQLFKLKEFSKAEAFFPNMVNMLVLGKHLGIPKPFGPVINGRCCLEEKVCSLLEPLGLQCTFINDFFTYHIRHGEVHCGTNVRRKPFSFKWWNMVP
# GSTO1 inh – blocks human GSTO1 in RBBP9 counter-screen. P78417. recombinant GSTO1, activity-based probe fluorescence polarization. inhibition, % at 5.96 µM. 300,000 compounds, 1.1% hits. AID 1974;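 active = inhibition above the campaign mean inhibition plus 3 SD, cut at about 35% in these data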;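 note: 0% = GSTO1-1 with DMSO and 100% = wells lacking GSTO1-1 enzyme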
# Fam108b confirm – confirmation of mouse Fam108b serine hydrolase inhibitors; shares compounds with Fam108B counter; recombinant Fam108b, FP-Rh probe fluorescence polarization; inhibition, % at 9.51 µM; 930 compounds, 44% hits;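 active = inhibition above a limit from the primary screen, the mean over all compounds plus 3 SD, cut at about 19% in these data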;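 note: 0% = median of active Fam108b wells and 100% = catalytically dead S170A mutant; inhibitors free the probe so polarization falls as inhibition rises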
# Fam108b inh – mouse ABHD17B inhibition; shares compounds with Fam108B counter; inhibition, % at 20 µM; 260 compounds, 44% hits; recombinant Fam108b, gel-based ABPP, fluorophosphonate probe; in the data active = inhibition above about 40%
# GSTO1 inh conf – confirmation of human GSTO1 inhibitors; 2,400 compounds, 54% hits; AID 2176; recombinant GSTO1, probe fluorescence polarization; inhibition, % at 5.96 µM; shares compounds with GSTO1 inh;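 active = inhibition above the primary screen's cutoff, its mean inhibition plus 3 SD, cut at about 35% in these data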;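 note: loss of polarization as inhibitors block binding of rhodamine sulfonate ester activity probe; 0% = GSTO1 with DMSO and 100% = wells lacking GSTO1 enzyme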
# LYPLA2 confirm – counter-screen for PME1 inhibitors: confirmation of human LYPLA2 inhibitors | shares compounds with LYPLA2 inh | recombinant LYPLA2, FP-Rh probe fluorescence polarization | inhibition, % at 5.9 µM | 1,100 compounds, 72% hits | AID 2232;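 active = mean inhibition across replicates above the hit cutoff set in the primary screen, cut at about 26% in these data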;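 note: blocked labeling of the enzyme by serine hydrolase FP-Rh probe lowers polarization; 0% = enzyme with DMSO and 100% = wells lacking LYPLA2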
# PAD4 FP conf – confirmation of human PAD4 inhibitors; shares compounds with PAD4 FP inh; recombinant PAD4, RCA probe fluorescence polarization; inhibition, % at 6.36 µM; 1,200 compounds, 28% hits; AID 488796;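 active = mean inhibition across replicates above the hit cutoff set by the earlier primary screen, cut at about 15% in these data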;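 note: inhibitors block active-site labeling by the probe so polarization falls; 0% = PAD4 with probe and DMSO and 100% = probe without PAD4 enzyme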
# Active calls of the source: *; / = not tested or not shown; ! = repeats disagree.
SMILES,LYPLA2 inh,Fam108B counter,PME-1 primary,LYPLA1 counter,PAD4 FP inh,GSTO1 inh,Fam108b confirm,GSTO1 inh conf,others
CN(C)[C@@H]1C(=O)C(C(N)=O)=C(O)[C@@]2(O)C(=O)C3=C(O)c4c(O)cccc4[C@@](C)(O)[C@H]3[C@H](O)[C@@H]12,4.3,59.5*,-6.2,-3.3,-4.1,61.5*,67.3*!,69.2*,Fam108b inh=0.0
CC(Cc1ccccc1)[n+]1cc(/N=C(\[O-])Nc2ccccc2)on1 (centres undefined),3.6,-0.5,-2.7,1.1,-0.5,-2.2,/,/,
O=C(C[N+]12CCC(CC1)C(C(O)(c1ccccc1)c1ccccc1)C2)c1ccc(Br)cc1 (centres undefined),3.9,-1.6,-5.0,2.5,-4.2,3.9,/,/,
COc1ccc(C(=O)N2CCC3(CC2)OCCO3)cc1,-3.4,1.5,4.0,-1.3,1.3,7.0,/,/,
Cc1c(N=Nc2c(O)[nH]c(=S)[nH]c2=O)c(=O)n(-c2ccccc2)n1C,0.9,-3.8,-10.9,-1.4,3.4,56.6*,/,5.5,
Nc1c(C(=O)NCCCc2ccccc2)c2nc3ccccc3nc2n1Cc1cccs1,-0.1,33.8*,1.7,-1.8,-13.2,57.7*,20.5*,-0.7,
O=C(c1ccc2nc(-c3ccco3)c(-c3ccco3)nc2c1)N1CCC2(CC1)OCCO2,2.5,23.4*,-6.3,-4.7,38.1*,90.3*,8.6,15.6,PAD4 FP conf=-4.6
O=c1[nH]c2ccccc2n1CCCN1CCC(n2c(=O)[nH]c3cc(Cl)ccc32)CC1,3.8,18.5*,-1.1,0.2,5.8,3.1,-3.9,/,
CCN(CC)c1ccc(N=Cc2c(O)[nH]c(=O)[nH]c2=O)cc1,6.1,-0.7,8.3,4.7,26.0*,55.8*,/,1.4,
N[C@@H](CCl)C(=O)O,1.5,2.6,-4.5,-0.4,4.7,2.7,/,/,
CC(=O)[C@@]1(O)CCC2C3CC=C4C[C@@H](O)CC[C@]4(C)C3CC[C@@]21C (some centres undefined),/,/,/,/,-3.6,/,/,/,
CCCCn1c(NC(=O)c2ccco2)c(C(=O)OCC)c2nc3ccccc3nc21,13.0,48.9*,19.1,6.9,55.0*,87.3*,49.0*,86.8*,Fam108b inh=35.0;PAD4 FP conf=13.7
CCN1CCC2(CC1)NC(=O)c1ccccc1O2,-0.7,1.9,-3.0,1.4,-0.1,6.2,/,/,
CC/C(=N\NC(=O)Nc1ccccc1)c1c(O)n(Cc2ccccc2)c(=O)[nH]c1=O,-0.2,-3.4,-0.3,-3.1,-5.7,-7.8,/,/,
N/C(=N\N=C\c1ccc(O)cc1O)N[N+](=O)[O-],-1.4,2.0,3.1,0.2,-0.6,11.4,/,/,
C=CCN1CCc2cccc3c2[C@H]1Cc1ccc(O)c(O)c1-3,-6.1,0.2,1.3,-5.6,-5.5,86.6*,/,16.7,
CCOC(=O)C(NC(=O)CC)(Nc1ccc(C(O)(C(=O)OCC)C(F)(F)F)cc1C)C(F)(F)F (centres undefined),-0.2,-4.7,1.4,-3.8,-1.8,6.8,/,/,
CCOC(=O)C(NC(=O)CCl)(Nc1ccc(C(O)(C(=O)OCC)C(F)(F)F)cc1)C(F)(F)F (centres undefined),0.5,-0.8,3.6,-1.9,0.3,52.6*,/,74.3*,
O=C(Nc1nccs1)C(Cl)(Cl)Cl,7.4,5.5,-5.3,7.0,-7.8,0.5,/,/,
COC(=O)c1nc(-c2ccc3c(n2)C(=O)C(N)=C(OC)C3=O)c(N)c(-c2ccc(OC)c(OC)c2O)c1C,-1.6,48.8*,65.9*,2.1,-8.9,78.7*,62.7*,88.1*,Fam108b inh=0.0
CC(=O)c1ccc2c(c1)C1C(Cl)C(Sc3ccccc3[N+](=O)[O-])CC1C(C(=O)O)N2 (centres undefined),13.5,56.2*,30.8*,1.3,-2.6,5.2,5.3,/,
CC(C)COC(=O)c1ccccc1C(=O)OCC(C)C,0.9,0.5,1.8,0.9,-0.1,2.1,/,/,
O=C(O)c1cccc2c1NC(C(=O)O)C1CC(Sc3ccccc3[N+](=O)[O-])C(Cl)C21 (centres undefined),29.0*,74.8*,17.6,12.0,4.0,39.3*,53.6*,-20.8,Fam108b inh=0.0;LYPLA2 confirm=11.6
COc1c2c(cc3c1OCO3)CCN(C)C2,1.3,-1.2,-3.7,-0.2,-0.1,6.6,/,/,
O=C(N/N=C/c1c(O)n(Cc2ccccc2)c(=O)[nH]c1=O)c1ccccc1O,1.1,20.6*,0.8,-5.0,-6.5,14.8,42.0*,/,Fam108b inh=0.0
SMILES,LYPLA2 inh,Fam108B counter,PME-1 primary,LYPLA1 counter,PAD4 FP inh,GSTO1 inh,Fam108b confirm,GSTO1 inh conf,others
O=C(CCl)Nc1nccs1,-0.9,12.1,0.3,0.5,-0.8,91.9*,/,98.7*,
COc1cccc(N(C(C)=O)C2=NCCCS2)c1,5.1,3.7,3.4,0.8,-1.0,6.4,/,/,
Nc1cc2nc3ccccc3nc2cc1N,-4.9,9.6,17.0,-6.0,-3.5,56.4*,/,41.0*,
COc1ccc(-c2cc(=O)oc3c(C)c(OC(C)C(=O)N4C[C@H]5C[C@@H](C4)c4cccc(=O)n4C5)ccc23)cc1 (some centres undefined),5.3,-4.7,21.0,0.3,-2.3,-8.8,/,/,
O=C(N/N=C/c1c(O)n(Cc2ccc(F)cc2)c(=O)[nH]c1=O)c1ccccc1O,4.9,13.6,19.4,-4.1,-0.2,0.5,/,/,
COC(=O)C1C2CC[C@@H](CC1OC(=O)c1ccccc1)N2 (some centres undefined),/,/,/,/,-6.3,/,/,/,
CC(C)C[C@H]1C(=O)N2CCCC2[C@]2(O)O[C@](NC(=O)[C@@H]3C=C4c5cccc6[nH]cc(c56)CC4N(C)C3)(C(C)C)C(=O)N12 (some centres undefined),4.4,18.7*,11.6,0.5,18.4*,48.1*,17.3,/,
CN[C@@H]1C[C@@H](c2ccc(Cl)c(Cl)c2)c2ccccc21,8.9,5.8,4.7,-1.6,0.4,4.5,/,/,
COc1cc2c(cc1O)C[C@H]1NCCc3cc4c(c-2c31)OCO4,-6.0,8.8,-5.3,-4.0,2.5,54.6*,/,20.7,
NC(Cc1cc(O)c(O)cc1O)C(=O)O (centres undefined),2.9,79.5*,38.2*,-24.5,-20.0,72.0*,100.9*,/,Fam108b inh=50.0*
